Measured values published in article PMC7862700, “An all-to-all approach to the identification of sequence-specific readers for epigenetic DNA modifications on cytosine”.

Columns and labels:
Experiment in all cases: DAPPL (digital affinity profiling via proximity ligation, sequencing); 10 mM Tris-HCl pH 7.5, 50 mM NaCl, 1 mM DTT, 4% glycerol, room temperature, 30 min; GST-TFs on glutathione beads, 16-mer random dsDNA library, 0.1% formaldehyde crosslink after washing; high values mean tight binding
Details in all cases: protein: recombinant; tags: N-terminal GST; dsDNA, one strand shown
[1] = molecular target: T1, FLI1 (Homo sapiens, UniProt Q01543 1-452)
T1 sequence: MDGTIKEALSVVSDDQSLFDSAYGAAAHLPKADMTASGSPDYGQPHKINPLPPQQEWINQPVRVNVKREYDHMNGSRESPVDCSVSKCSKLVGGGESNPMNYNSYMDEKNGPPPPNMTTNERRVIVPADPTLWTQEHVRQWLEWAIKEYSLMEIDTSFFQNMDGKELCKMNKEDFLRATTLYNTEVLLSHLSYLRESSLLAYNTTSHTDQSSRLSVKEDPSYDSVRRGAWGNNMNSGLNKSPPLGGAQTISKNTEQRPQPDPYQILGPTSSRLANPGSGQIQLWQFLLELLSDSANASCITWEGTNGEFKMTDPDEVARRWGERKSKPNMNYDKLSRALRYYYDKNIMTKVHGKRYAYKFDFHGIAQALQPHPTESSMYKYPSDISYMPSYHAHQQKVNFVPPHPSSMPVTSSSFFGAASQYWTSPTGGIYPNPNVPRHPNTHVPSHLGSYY
Summary of the method: (§1)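 Pools were built from human transcription factors expressed in yeast as GST fusions, captured on glutathione beads and DNA-barcoded, along with a tag-only sample. Incubation with 200 nmole of a 16-mer random double-stranded DNA library lasted 30 min at room temperature in Tris/NaCl/DTT/glycerol buffer, and was followed by washing, 0.1% formaldehyde crosslinking, proximity ligation, PCR amplification and Illumina NextSeq500 sequencing. Binding signal is the quotient of each hexamer's read frequency for a factor and its frequency for the tag-only sample.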

[2] = molecular target: T2, EHF (Homo sapiens, UniProt Q9NZC4 1-300)
T2 sequence: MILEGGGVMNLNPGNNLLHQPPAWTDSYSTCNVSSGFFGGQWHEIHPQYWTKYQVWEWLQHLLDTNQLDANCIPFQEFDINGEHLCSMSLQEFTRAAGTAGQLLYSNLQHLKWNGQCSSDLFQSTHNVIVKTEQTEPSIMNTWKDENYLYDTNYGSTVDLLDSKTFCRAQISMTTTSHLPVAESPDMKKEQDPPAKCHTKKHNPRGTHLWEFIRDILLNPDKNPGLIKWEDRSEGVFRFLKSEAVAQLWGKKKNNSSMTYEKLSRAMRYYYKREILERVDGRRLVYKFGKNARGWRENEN
Summary of the method: as §1

[3] = molecular target: SPI1 (Homo sapiens, UniProt P17947 1-270)
Summary of the method: as §1

[4] = molecular target: ETV5 (Homo sapiens, UniProt P41161 1-510)
Sequence of ETV5 (P41161 whole entry): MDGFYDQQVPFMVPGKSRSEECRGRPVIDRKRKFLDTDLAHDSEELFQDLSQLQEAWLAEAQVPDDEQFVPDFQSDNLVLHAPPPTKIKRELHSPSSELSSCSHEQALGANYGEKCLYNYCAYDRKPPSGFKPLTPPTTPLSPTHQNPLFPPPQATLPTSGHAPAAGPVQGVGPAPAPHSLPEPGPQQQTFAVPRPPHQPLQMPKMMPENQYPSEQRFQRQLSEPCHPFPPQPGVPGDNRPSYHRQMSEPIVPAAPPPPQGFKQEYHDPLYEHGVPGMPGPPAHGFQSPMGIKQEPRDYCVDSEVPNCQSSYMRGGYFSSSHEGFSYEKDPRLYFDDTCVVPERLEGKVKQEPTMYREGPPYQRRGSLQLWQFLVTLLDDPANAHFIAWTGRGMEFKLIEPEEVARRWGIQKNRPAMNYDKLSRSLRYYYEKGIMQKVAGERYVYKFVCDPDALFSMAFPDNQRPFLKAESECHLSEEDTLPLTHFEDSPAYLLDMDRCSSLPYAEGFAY
Summary of the method: as §1

[5] = molecular target: T3, ETV7 (Homo sapiens, UniProt Q9Y603 1-341)
T3 sequence: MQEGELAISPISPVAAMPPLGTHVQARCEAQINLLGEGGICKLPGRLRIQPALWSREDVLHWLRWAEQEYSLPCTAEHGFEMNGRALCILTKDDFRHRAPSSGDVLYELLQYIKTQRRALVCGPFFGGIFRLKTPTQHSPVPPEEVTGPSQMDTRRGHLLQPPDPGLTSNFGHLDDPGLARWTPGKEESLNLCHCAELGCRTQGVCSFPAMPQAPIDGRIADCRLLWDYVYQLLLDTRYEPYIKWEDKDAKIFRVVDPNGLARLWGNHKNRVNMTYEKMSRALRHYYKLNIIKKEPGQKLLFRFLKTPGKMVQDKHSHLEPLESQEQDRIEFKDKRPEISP
Summary of the method: as §1

[6] = molecular target: ETV6 (Homo sapiens, UniProt P41212 1-452)
Sequence of ETV6 (P41212 whole entry): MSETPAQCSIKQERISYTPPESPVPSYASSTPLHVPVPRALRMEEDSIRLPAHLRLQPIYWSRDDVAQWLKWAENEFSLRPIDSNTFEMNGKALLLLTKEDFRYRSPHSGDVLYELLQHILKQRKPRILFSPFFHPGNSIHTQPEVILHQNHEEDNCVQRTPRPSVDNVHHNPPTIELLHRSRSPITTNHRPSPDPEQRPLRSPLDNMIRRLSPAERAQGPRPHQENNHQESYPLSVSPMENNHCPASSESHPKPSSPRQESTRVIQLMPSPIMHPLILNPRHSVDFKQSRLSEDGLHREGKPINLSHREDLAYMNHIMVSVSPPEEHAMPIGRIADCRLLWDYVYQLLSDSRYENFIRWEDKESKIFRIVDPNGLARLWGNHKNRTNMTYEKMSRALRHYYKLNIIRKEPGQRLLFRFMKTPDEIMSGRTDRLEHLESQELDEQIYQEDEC
Summary of the method: as §1

## AGTGTA
[1]
  binding signal: 1.03 fold enrichment (6-mer frequency, TF over GST control)
[2]
  binding signal: 1.02 fold enrichment (6-mer frequency, TF over GST control)
[3]
  binding signal: 1.24 fold enrichment (6-mer frequency, TF over GST control)
[4]
  binding signal: 1.05 fold enrichment (6-mer frequency, TF over GST control)
[5]
  binding signal: 1.1 fold enrichment (6-mer frequency, TF over GST control)
[6]
  binding signal: 1.03 fold enrichment (6-mer frequency, TF over GST control)
